Reference: PubChem BioAssay AID1159580 (chemical genetic matrix, 2015)
Screen size: about 5,500 compounds; about 2,000 (36%) were called active. Roughly 18% stayed inconclusive and do not appear here. Cut-off read from the data, not from the text of the source: active = normalized growth mostly below about 0.91 (no sharp cut-off); inconclusive = no clear call, values can overlap the other calls; inactive = mostly above about 0.92. Some of the results follow.

Assay: chemical genetic growth profiling, strain panel (AID 1159580);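 note: tested at 20 µM; growth read once vehicle control cultures reached saturation at 30 °C; 1 = growth at the plate median or of vehicle wells; lower values mean less growth of the strain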
Conditions: growth OD

Measured: normalized growth

CC[C@H]1OC(=O)[C@H](C)[C@@H](O[C@H]2C[C@@](C)(OC)[C@@H](O)[C@H](C)O2)[C@H](C)[C@@H](O[C@@H]2O[C@H](C)C[C@H](N(C)C)[C@H]2O)[C@](C)(O)C[C@@H](C)[C@@H]2N[C@@H](COCCOC)O[C@H]([C@H]2C)[C@]1(C)O
inactive: S. cerevisiae deletion strains, locus YJR075W, strain HOC1, active compounds read low 1.05 | S. cerevisiae deletion strains, locus YKL009W, strain mrt4, active compounds read low 1.03 | S. cerevisiae deletion strains, locus YKL068W, active compounds read low 1 | S. cerevisiae deletion strains, locus YKL085W, strain MDH1 (second series), active compounds read low 0.976 | S. cerevisiae deletion strains, locus YKL085W, strain MDH1, active compounds read low 0.976 | S. cerevisiae deletion strains, locus YKL160W, strain elf1, active compounds read low 1 | S. cerevisiae deletion strains, locus YKR001C, strain vps1, active compounds read low 1.01 | S. cerevisiae deletion strains, locus YKR026C, strain gcn3, active compounds read low 0.987 | S. cerevisiae deletion strains, locus YKR091W, strain srl3, active compounds read low 0.997 | S. cerevisiae deletion strains, locus YLL001W, strain dnm1, active compounds read low 0.991 | S. cerevisiae deletion strains, locus YLL026W, active compounds read low 0.984 | S. cerevisiae deletion strains, locus YLL041C, strain sdh2, active compounds read low 0.986 | S. cerevisiae deletion strains, locus YLR027C, strain aat2, active compounds read low 0.991 | S. cerevisiae deletion strains, locus YLR039C, strain RIC1, active compounds read low 0.982 | S. cerevisiae deletion strains, locus YLR058C, strain SHM2, active compounds read low 1.02 | S. cerevisiae deletion strains, locus YLR102C, strain apc9, active compounds read low 1.01 | S. cerevisiae deletion strains, locus YLR113W, strain HOG1, active compounds read low 1.04 | S. cerevisiae deletion strains, locus YLR221C, strain rsa3, active compounds read low 0.993 | S. cerevisiae deletion strains, locus YLR258W, strain gsy2, active compounds read low 1 | S. cerevisiae deletion strains, locus YLR262C, strain YPT6 (second series), active compounds read low 0.985 | S. cerevisiae deletion strains, locus YLR262C, strain YPT6, active compounds read low 1.01 | S. cerevisiae deletion strains, locus YLR268W, strain sec22, active compounds read low 0.999 | S. cerevisiae deletion strains, locus YLR320W, strain mms22, active compounds read low 0.991 | S. cerevisiae deletion strains, locus YLR330W, strain CHS5, active compounds read low 1.01 | S. cerevisiae deletion strains, locus YLR342W, strain FKS1 (second series), active compounds read low 1.02 | S. cerevisiae deletion strains, locus YLR342W, strain FKS1, active compounds read low 0.992 | S. cerevisiae deletion strains, locus YLR357W, strain rsc2, active compounds read low 0.958 | S. cerevisiae deletion strains, locus YLR370C, strain arc18, active compounds read low 0.989 | S. cerevisiae deletion strains, locus YLR371W, strain rom2, active compounds read low 1 | S. cerevisiae deletion strains, locus YLR384C, strain iki3, active compounds read low 0.993 | S. cerevisiae deletion strains, locus YLR418C, strain cdc73, active compounds read low 0.996 | S. cerevisiae deletion strains, locus YML016C, strain PPZ1, active compounds read low 1.01 | S. cerevisiae deletion strains, locus YML032C, strain rad52, active compounds read low 0.999 | S. cerevisiae deletion strains, locus YML120C, strain ndi1, active compounds read low 0.997 | S. cerevisiae deletion strains, locus YML124C, strain tub3, active compounds read low 1 | S. cerevisiae deletion strains, locus YMR058W, strain fet3, active compounds read low 0.997 | S. cerevisiae deletion strains, locus YMR078C, strain ctf18, active compounds read low 1.01 | S. cerevisiae deletion strains, locus YMR125W, strain sto1, active compounds read low 0.992 | S. cerevisiae deletion strains, locus YMR129W, active compounds read low 1 | S. cerevisiae deletion strains, locus YMR205C, strain PFK2, active compounds read low 0.969 | S. cerevisiae deletion strains, locus YMR223W, strain ubp8, active compounds read low 1.02 | S. cerevisiae deletion strains, locus YMR231W, strain pep5, active compounds read low 0.993 | S. cerevisiae deletion strains, locus YMR263W, strain SAP30, active compounds read low 1.03 | S. cerevisiae deletion strains, locus YMR307W, strain GAS1, active compounds read low 0.919 | S. cerevisiae deletion strains, locus YNL067W, strain RPL9B, active compounds read low 1.04 | S. cerevisiae deletion strains, locus YNL071W, strain lat1, active compounds read low 0.999 | S. cerevisiae deletion strains, locus YNL128W, strain TEP1, active compounds read low 1.02 | S. cerevisiae deletion strains, locus YNL183C, strain NPR1, active compounds read low 0.96 | S. cerevisiae deletion strains, locus YNL209W, strain ssb2, active compounds read low 0.988 | S. cerevisiae deletion strains, locus YNL233W, strain BNI4, active compounds read low 1.03 | S. cerevisiae deletion strains, locus YNL248C, strain rpa49, active compounds read low 0.975 | S. cerevisiae deletion strains, locus YNL250W, strain rad50, active compounds read low 1.01 | S. cerevisiae deletion strains, locus YNL271C, strain bni1, active compounds read low 1.01 | S. cerevisiae deletion strains, locus YNL298W, strain CLA4, active compounds read low 1 | S. cerevisiae deletion strains, locus YNL307C, strain MCK1, active compounds read low 1 | S. cerevisiae deletion strains, locus YNL322C, strain KRE1 (second series), active compounds read low 0.995 | S. cerevisiae deletion strains, locus YNR049C, strain mso1, active compounds read low 0.989 | S. cerevisiae deletion strains, locus YNR052C, strain pop2, active compounds read low 1.01 | S. cerevisiae deletion strains, locus YOL006C, strain TOP1, active compounds read low 1.09 | S. cerevisiae deletion strains, locus YOL012C, strain htz1 1.56 | S. cerevisiae deletion strains, locus YOL147C, strain pex11, active compounds read low 1 | S. cerevisiae deletion strains, locus YOR001W, strain rrp6, active compounds read low 0.986 | S. cerevisiae deletion strains, locus YOR061W, strain CKA2, active compounds read low 1.02 | S. cerevisiae deletion strains, locus YOR069W, strain VPS5, active compounds read low 1.01 | S. cerevisiae deletion strains, locus YOR070C, strain gyp1, active compounds read low 0.999 | S. cerevisiae deletion strains, locus YOR080W, strain dia2, active compounds read low 0.995 | S. cerevisiae deletion strains, locus YOR083W, strain WHI5, active compounds read low 0.996 | S. cerevisiae deletion strains, locus YOR106W, strain vam3, active compounds read low 0.999 | S. cerevisiae deletion strains, locus YOR136W, strain idh2, active compounds read low 1 | S. cerevisiae deletion strains, locus YOR144C, strain elg1, active compounds read low 1.01 | S. cerevisiae deletion strains, locus YOR184W, strain ser1, active compounds read low 1 | S. cerevisiae deletion strains, locus YOR231W, strain MKK1, active compounds read low 1.02 | S. cerevisiae deletion strains, locus YOR265W, strain rbl2, active compounds read low 0.996 | S. cerevisiae deletion strains, locus YOR270C, strain vph1, active compounds read low 0.978 | S. cerevisiae deletion strains, locus YOR290C, strain snf2, active compounds read low 0.981 | S. cerevisiae deletion strains, locus YOR316C, strain cot1, active compounds read low 1.01 | S. cerevisiae deletion strains, locus YPL051W, strain arl3, active compounds read low 1.01 | S. cerevisiae deletion strains, locus YPL078C, strain atp4, active compounds read low 0.995 | S. cerevisiae deletion strains, locus YPL106C, strain sse1, active compounds read low 0.978 | S. cerevisiae deletion strains, locus YPL240C, strain hsp82, active compounds read low 0.989 | S. cerevisiae deletion strains, locus YPL256C, strain CLN2, active compounds read low 1.01 | S. cerevisiae deletion strains, locus YPR119W, strain clb2, active compounds read low 1.01 | S. cerevisiae deletion strains, locus YPR141C, strain kar3, active compounds read low 1.01 | S. cerevisiae deletion strains, locus YPR163C, strain tif3, active compounds read low 1.02 | S. cerevisiae deletion strains, locus YPR167C, strain met16, active compounds read low 0.996 | S. cerevisiae deletion strains, strain wtn01, active compounds read low 1 | S. cerevisiae strains, strain wild type, active compounds read low 1.02
